Structures are written as SMILES. Results filed as inconclusive are left out. A number with no mark means an inactive call. Calls of active or inactive are those of the source. Calls come from the whole dose curve; as a rule, active = well fitted cell-killing curve with a large enough effect; inconclusive = small, poorly fitted or top-dose-only effect, or effect the other way; inactive = flat fitted curve, though single readings scatter.
% is set by controls: 0 for no effect and ±100 for the full control effect.

This assay relates to JEG-3. Kind of assay: Primary qHTS to identify gynecologic anti-cancer compounds using libraries of approved drugs and bioactive compounds (AID 1345084). Note: nearly all actives have a fitted effect of over 55% in size. Conditions: Gynecologic cancer cell panel viability, ATPlite luminescence, 48 h; series mostly up to 57.5 µM; activity change, negative = cytotoxicity: at the top concentration. An excerpt:
National Center for Advancing Translational Sciences [NCATS] Assay Overview: Chemotherapeutic drug responses vary from cancer to cancer and from patient to patient. These variations could be caused by a number of factors including patient genomic background, tumor mutations, tumor heterogeneity, and aspects of drug treatment. Chemotherapeutic drug resistance is also a common issue and can lead to ineffective treatment and patient death. Here we have profiled the cell killing effects of thousands of compounds to characterize the responses in three gynecological cancers, identify cancer-selective compounds, and understand the diversity of responses to these compounds from pan-cancer suppressors to single cell line selective compounds. In this assay, we screened a 7,914 compound drug library that included approved drug and bioactive compounds in six ovarian, three cervical, and […] placental cancer cell lines using the ATPlite assay for cell viability. […] The cervical cancer cell lines included HeLa, Ca Ski, and C-33 A. The placental cancer cell lines included JEG-3. HEK 293T cells were used as the control cell line to determine the selectivity index. ATPlite is a luminescence based assay reliant on the conversion of a luciferase substrate to light in the presence of ATP. As a cytotoxic compound will suppress growth and decrease the number of cells, the concentration of ATP will decrease, and less light signal will be detected in the well.
Assay Protocol Summary: 1,000 cells in 4 uL of media were dispensed into white, solid bottom 1536-well plates using a Multidrop Combi (Thermo Scientific). The Assay plates were incubated for 16 hours at 37 C with 5% CO2 in assay plates, followed by the addition of 23 nL of DMSO or drug dissolved in DMSO. Each compound was assayed in five concentrations (0.092, 0.46, 2.3, 11.5, and 57.5 uM), using the automated Wako 1536 Pin Tool workstation and incubated at 37 C with 5% CO2 48 hours. 4 uL of ATPlite, the ATP monitoring reagent, was then added to the each well of the assay plates using the Multidrop Combi reagent dispenser followed by incubation for 15 minutes at room temperature. The resulting luminescence was measured using the ViewLux plate reader.
Take `Nc1ccncc1`: the “activity change, negative = cytotoxicity” value is 8.26%. Still for that read-out and setting: then `O=C(NC(O)C(Cl)(Cl)Cl)NC(O)C(Cl)(Cl)Cl` (stereo not given), with 0.941%. For the molecule `Oc1ccc(Cl)cc1Cc1ccccc1`, the Potency result is “inactive”. Regarding `Clc1cccc(N2CCNCC2)c1`, the “activity change, negative = cytotoxicity” value is 4.97%. In the case of `CN1C(=S)CN=C(c2ccccc2)c2cc(Cl)ccc21`, the “activity change, negative = cytotoxicity” value was -0.909%. Still for that read-out and setting: as for `Oc1ccccc1-c1ccccc1`, the figure is 9.63%; as for `CC[N+](CC)(CC)CC`, 5.66%.

As for `C[C@]12C/C(=C/O)C(=O)C[C@@H]1CC[C@@H]1[C@@H]2CC[C@@]2(C)[C@H]1CC[C@]2(C)O`, the “activity change, negative = cytotoxicity” value is 0.598%. Same read-out and setting: then `Clc1ccc(COC(Cn2ccnc2)c2ccc(Cl)cc2Cl)cc1` (stereo not given), with -17.6%. Turning to `COc1ccc2c(c1OC)CN1CCc3cc4c(cc3C1C2)OCO4` (stereo not given), the “activity change, negative = cytotoxicity” value is 19.7%. Consider `CC(=O)Nc1cc([As](=O)(O)O)ccc1O`, for which the “activity change, negative = cytotoxicity” value was 1.55%. Same read-out and setting: then `C[C@]12CCC(=O)C(O)=C1CC[C@@H]1[C@@H]2CC[C@]2(C)C(=O)CC[C@@H]12`, with 16.4%; and `COc1ccccc1N1CCNCC1`, with 3.21%. Same read-out and setting: as for `O=C1CC[C@@]2(O)[C@H]3Cc4ccc(O)c5c4[C@@]2(CCN3CC2CC2)[C@H]1O5`, the figure is -16.9%. The same measure, in the same setting: then `O=c1oc2ccccc2c(O)c1C(CC(O)c1ccc(-c2ccc(Br)cc2)cc1)c1ccccc1` (stereo not given), with -5.67%; and `Cc1ccc(S(=O)(=O)N[C@@H](CCCCN)C(=O)CCl)cc1`, with 0.791%; and `CC[N+]1(C)CCCC(OC(=O)C(O)(c2ccccc2)c2ccccc2)C1` (stereo not given), with -1.34%. For the molecule `C[C@]12CC[C@H]3[C@@H](CCC4=CC(=O)CC[C@@H]43)[C@@H]1CC[C@@H]2OC(=O)CCc1ccccc1`, the “activity change, negative = cytotoxicity” value is -1.92%. Same read-out and setting: as for `CC1OC(C)OC(C)O1` (stereo not given), the figure is -2.25%; as for `CCOC(=O)C1(c2ccccc2)CCN(CCC(C#N)(c2ccccc2)c2ccccc2)CC1`, -5.85%. The same measure, in the same setting: then `Clc1ccc(CCC(Cn2ccnc2)Sc2c(Cl)cccc2Cl)cc1` (stereo not given), with 13.2%; and `O=[N+]([O-])c1cc([As](=O)(O)O)ccc1O`, with -11.2%. As for `N[C@@H](Cc1ccc(Oc2cc(I)c(O)c(I)c2)c(I)c1)C(=O)O`, the “activity change, negative = cytotoxicity” value was 0.186%.

On to `CCC(COC(=O)c1cc(OC)c(OC)c(OC)c1)(c1ccccc1)N(C)C` (stereo not given), for which the “activity change, negative = cytotoxicity” value was -29.2%.

`NCC1(CC(=O)O)CCCCC1`: the “activity change, negative = cytotoxicity” value was -2.81%. In the case of `CCC1(C2=NCCN2)Cc2ccccc2O1` (stereo not given), the “activity change, negative = cytotoxicity” value is -3.81%. The same measure, in the same setting: as for `CNCC(O)c1ccc(O)cc1` (stereo not given), the figure is 3.54%. In the case of `OCCOc1ccccc1`, the “activity change, negative = cytotoxicity” value is -0.301%. Still for that read-out and setting: then `Cc1cccc(C)c1NC1=NCCCS1`, with 3.22%; and `NN=C(N)N`, with -14.6%.

With `CN(C)CCc1ccc(O)cc1`, the “activity change, negative = cytotoxicity” value is -0.795%. Consider `O=C(O)c1ccc2[nH]cc(CCCCN3CC=C(c4ccccc4)CC3)c2c1`, for which the “activity change, negative = cytotoxicity” value was 3.24%.

For `c1ccc(C2CC2)c(OCC2=NCCN2)c1`, the “activity change, negative = cytotoxicity” value is -2.84%. As to `CC(C)NCC(O)c1ccccc1Cl` (stereo not given), the “activity change, negative = cytotoxicity” value was -6.08%. For the molecule `NCC(CC(=O)O)c1ccc(Cl)cc1` (stereo not given), the activity change, negative = cytotoxicity was -6.96% [at 0.462 µM]. As for `O=c1[nH]c2ccccc2n1C1CCN(CCCC(c2ccc(F)cc2)c2ccc(F)cc2)CC1`, the Potency result is “inactive”. For `CC1NCCOC1c1ccccc1` (stereo not given), the “activity change, negative = cytotoxicity” value is 8.38%. For `C=CCN1CC[C@]23c4c5ccc(O)c4O[C@H]2C(=O)CC[C@@]3(O)[C@H]1C5`, the “activity change, negative = cytotoxicity” value is 9.17%. As to `CCN(C(C)=O)c1cccc(-c2ccnc3c(C#N)cnn23)c1`, the “activity change, negative = cytotoxicity” value was 12.8%. As for `NP(N)(=O)NC(=O)c1ccc(F)cc1`, the “activity change, negative = cytotoxicity” value was 0.278%.

For the origin of these results see PubChem BioAssay (NCATS).
